Calls of active or inactive are those of the source. Rule for the calls: active = hit-call score of the fitted dose curve at least 0.9, where 1 is the maximum; inactive = score below 0.9.
assay: ATG_NF_kB_CIS: Attagene CIS-FACTORIAL HepG2 Assay for human Nuclear Factor Kappa B (NF-kB) (AID 2282991); details: HepG2 Attagene cis-factorial NF-kB reporter mRNA; actives raise or lower the signal
Procedure, shortened: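 Fluorescence of labelled RT-PCR products separated by capillary electrophoresis gives reporter mRNA levels from transfected HepG2 cells exposed 24 h; values are fitted in both directions relative to DMSO.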

| Structure (SMILES) | outcome | AC50 |
| --- | --- | --- |
| O=C(c1ccccc1)C(O)c1ccccc1 (stereo unspecified) | inactive | – |
| C=CC(=O)OCCC#N | – | 50.9 µM (active) |
| C=C(C)C(=O)OCCOCCOCCOC(=O)C(=C)C | inactive | – |
| C/C=C(\C)C(=O)OCCc1ccccc1 | inactive | – |
| O=CCc1ccccc1 | inactive | – |
| COC(CC(C)CCCC(C)(C)O)OC (stereo unspecified) | inactive | – |
| CCC1CCCCC1 | inactive | – |
| CN(C)c1ccncc1 | inactive | – |
| CCCCCCCCCC(C)C=O (stereo unspecified) | inactive | – |
| CCCCCCOC(=O)C(C)C | inactive | – |
| CCCC(O)C(O)CO (stereo unspecified) | inactive | – |
| CCc1ccc(O)c(OC)c1 | inactive | – |
| CC(C)c1ccccc1O | inactive | – |
| O=C1OC(=O)c2c(Br)c(Br)c(Br)c(Br)c21 | inactive | – |
| CC(=O)c1ccccn1 | inactive | – |
| CC1(C)CCC[C@]2(C)[C@H]3CCO[C@]3(C)CC[C@@H]12 | inactive | – |
| CCCC(C)=O | inactive | – |
| OCC(O)c1ccccc1 (stereo unspecified) | inactive | – |
| CCOc1ccccc1O | inactive | – |
| CC(C)(N=C=O)c1cccc(C(C)(C)N=C=O)c1 | inactive | – |
| COc1cccc(OC)c1O | inactive | – |

— PubChem BioAssay (EPA / NIEHS)
